Screening data deposited in PubChem BioAssay by National Center for Advancing Translational Sciences (NCATS).
Only some compounds are listed: those with a hit (about 7.5% of all), similar ones and a draw of the others.
TSHR antagonist: Antagonists of the Thyroid Stimulating Hormone Receptor: HTS campaign. TSHR-expressing cells, TSH-stimulated cAMP HTRF, 2 h; stronger effect = lower value. actives 0.2% (n = 330,000). Thyrotropin receptor (Homo sapiens), P16473. activity change, negative = inhibition, % at 11.5 µM;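 active means activity change below a set negative limit, meaning inhibition stronger than a set level, cut at about -70% in these data; inconclusive means activity change between two set negative limits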
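Antagonism was scored as loss of TSH-driven cAMP in TSHR cells, stimulated with 4nM TSH (EC80) for 2 hours at 37 deg C and detected by homogeneous HTRF competition immunoassay.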
B2AR arrestin: qHTS assay of beta-arrestin-biased ligands of beta2-adrenergic receptor | Potency, µM (doses to about 46.1 µM), without a hit: at the highest dose activation, usual class: activators | Beta-2 adrenergic receptor (Homo sapiens), P07550 | AID 492947, 2010 | actives 0.02% (n = 330,000) | beta-arrestin recruitment to beta2AR, cell-based reporter;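 further: potency means the concentration at half of the fitted maximal effect; 0% = DMSO controls and full agonism = EC100 isoproterenol or metaproterenol; nearly all actives have a fitted effect of over 65% in size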
Target sequence (P07550 whole entry, looked up): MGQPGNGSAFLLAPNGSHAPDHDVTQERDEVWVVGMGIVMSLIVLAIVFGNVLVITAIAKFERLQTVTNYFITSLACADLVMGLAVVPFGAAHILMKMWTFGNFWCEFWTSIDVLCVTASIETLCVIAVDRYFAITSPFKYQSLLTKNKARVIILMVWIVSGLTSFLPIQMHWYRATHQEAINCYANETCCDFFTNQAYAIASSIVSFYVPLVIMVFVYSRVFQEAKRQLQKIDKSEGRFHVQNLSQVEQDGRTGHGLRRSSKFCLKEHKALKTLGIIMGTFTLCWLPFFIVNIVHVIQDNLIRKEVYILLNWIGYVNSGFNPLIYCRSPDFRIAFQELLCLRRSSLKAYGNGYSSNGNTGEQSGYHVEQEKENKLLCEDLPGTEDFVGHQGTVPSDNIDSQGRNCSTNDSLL
RORgamma inh: qHTS for inhibitors of ROR gamma transcriptional activity; Nuclear receptor ROR-gamma (Mus musculus), P51450; Drosophila S2 Gal4-RORgamma UAS-luciferase reporter, 20 h; Potency, µM (top dose mostly 53.6 µM), for the others: at the highest dose activity change, negative = inhibition, usual class: inhibitors; actives 5.4% (n = 310,000); further: potency means the concentration at half of the fitted maximal effect; nearly all actives have a fitted effect of over 60% in size
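In this cell-based reporter format, copper sulfate (700 uM final) drives Gal4–ROR gamma fusion expression from a metallothionein promoter in Drosophila Schneider cells; compounds preincubated 1 hr, reporter read after 20 hr at ambient temperature.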
VP16 counter: VP16 counterscreen qHTS for inhibitors of ROR gamma transcriptional activity | actives 3.5% (n = 310,000) | Drosophila S2 Gal4-VP16 UAS-luciferase, luminescence, 20 h | Potency, µM (titrated, usually from 53.6 µM), for the others: top-dose activity, negative = inhibition, hits mostly inhibitors;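 further: Gal4-VP16 expression switched on by copper sulfate through the metallothionein promoter; potency means the concentration at half of the fitted maximal effect; nearly all actives have a fitted effect of over 50% in size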
ELG1 repair inh: qHTS screen for small molecules that inhibit ELG1-dependent DNA repair in human embryonic kidney (HEK293T) cells expressing luciferase-tagged ELG1; Potency, µM (doses to about 46.1 µM), without a hit: at the highest dose activity change, negative = inhibition, hits mostly inhibitors; AID 504467, 2011; actives 2.3% (n = 330,000); HEK293T ELG1-luciferase reporter, luminescence, 16 h; DNA damage induced by 5-fluorouridine; further: potency means the concentration at half of the fitted maximal effect; nearly all actives have a fitted effect of over 55% in size
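Quantitative HTS, concentration-response format. 2,000 cells/well co-treated with 5-fluorouridine and compound, 16 hr in 5% CO2 at 37 °C; ONE-Glo luminescence read after 30 min.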
Numbers without * were called inactive. Unless noted, the call rests on the fitted dose curve; in most records, active means well fitted curve in the direction sought with a large enough effect; inconclusive means small, poorly fitted or top-dose-only effect, or another doubt; inactive means no such curve, though single readings can be large; an effect the other way counts as inactive or inconclusive. Unless noted, on the % scale 0 is the no-effect control and ±100 the full control effect.

COC(=O)c1ccc(Sc2nnnn2-c2ccccc2)c([N+](=O)[O-])c1 was read as TSHR antagonist 7, B2AR arrestin 0%, RORgamma inh 13µM*, VP16 counter inconclusive and ELG1 repair inh 0%.
`C/C(=N\NC(=S)NC1CCCCC1)c1ccc(O)cc1` gave TSHR antagonist -6, B2AR arrestin inconclusive, RORgamma inh 4.5µM*, VP16 counter inconclusive and ELG1 repair inh inconclusive.
Screening CN(C)/C=C/c1oc2ccc(O)cc2c1[N+](=O)[O-] returned TSHR antagonist -14, B2AR arrestin 0%, RORgamma inh -13%, VP16 counter -3% and ELG1 repair inh inconclusive.
Cc1cc(OCc2cc(C(=O)N(C)Cc3ccccn3)no2)cc(C)c1Cl was read as TSHR antagonist 1, B2AR arrestin 0%, RORgamma inh 20%, VP16 counter inconclusive and ELG1 repair inh inconclusive.
For Cc1ccc(-c2csc(NC(=O)C3CSC4(C)CCC(=O)N34)n2)cc1 (stereo not given) the results were TSHR antagonist 2, B2AR arrestin 0% and ELG1 repair inh inconclusive.
For CCNC(=S)NN=C1CCC(C(C)(C)C)CC1 (stereo not given) the results were TSHR antagonist 5, B2AR arrestin 4%, RORgamma inh 8.9µM*, VP16 counter 3% and ELG1 repair inh 5%.
`COc1ccc(CC(=O)OCC(=O)NC2CCCC(C)C2C)cc1OC` (stereo not given) gave TSHR antagonist -2, B2AR arrestin -1% and ELG1 repair inh inconclusive.
`Cc1cc(C)n(-c2nc(SCC(=O)Nc3nccs3)c3c4c(sc3n2)COC(C)(C)C4)n1` gave TSHR antagonist -1, B2AR arrestin 0%, RORgamma inh inconclusive, VP16 counter inconclusive and ELG1 repair inh inconclusive.
For Cc1oc(=O)c(NC(=O)c2ccc(Cl)cc2)cc1C(=O)c1ccccc1 the results were TSHR antagonist 29, B2AR arrestin 9%, RORgamma inh 16%, VP16 counter -12% and ELG1 repair inh inconclusive.
For COc1ccc(-c2nn(-c3ccccc3)cc2/C=N/Nc2ccc3ccccc3n2)cc1OC the results were TSHR antagonist -10, B2AR arrestin -1%, RORgamma inh 1.8µM*, VP16 counter 5µM* and ELG1 repair inh 12µM*.
`O=C(NCc1nnc(SCc2ccc(C(F)(F)F)cc2)n1-c1ccccc1)C12CC3CC(CC(C3)C1)C2` gave TSHR antagonist 9, B2AR arrestin -2%, RORgamma inh 14µM*, VP16 counter inconclusive and ELG1 repair inh inconclusive.
